Sampled rows, rich in hits. Any-hit rate of the full collection: about 2.5%.
POLK inh – blocks human DNA polymerase kappa activity; 0.53% of 400,000 active; AID 588579; purified Pol kappa, fluorescent DNA synthesis assay, 10 min; Q9UBT6; Potency, µM (series often up to 107 µM), hits mostly inhibitors
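50 nM final substrate added after 15 min RT preincubation of 10 nM Pol kappa with compound; fluorescence read at 0 and 10 min.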
APEX1 inh – blocks human APE1 abasic DNA cleavage; recombinant APE1, TAMRA/BHQ-2 abasic DNA cleavage fluorescence; Potency, µM (titrated, usually from 65.8 µM), usual class: inhibitors; 0.35% of 350,000 active; also: nearly all actives have a fitted effect of over 55% in size
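APE1 at 0.75 nM preincubated 15 min at room temperature with compound. Reaction then started with 50 nM double-stranded THF-abasic substrate labelled with TAMRA/BHQ-2, and 525/598 nm fluorescence read kinetically. Activity taken as third-minus-first read difference, normalized to DMSO and NSC13755 controls.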
POLH inh – inhibitors of human DNA polymerase eta; Q9Y253; recombinant Pol eta, fluorescent DNA replication assay; Potency, µM (titrated, usually from 114 µM), usual class: inhibitors; 1.2% of 390,000 active; AID 588591
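Pol eta (10 nM) was preincubated with compounds for 15 min at room temperature, after which fluorescent replication substrate (50 nM final) was added to start the reaction. Fluorescence was read kinetically at 0 and 10 min.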
L3MBTL1 inh – L3MBTL1 (human) inhibition; 0.66% of 230,000 active; Q9Y468; AlphaScreen L3MBTL1–H3K9me1 peptide binding; AID 485360; Potency, µM (top dose mostly 57.1 µM), hits mostly inhibitors; also: nearly all actives have a fitted effect of over 60% in size
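AlphaScreen proximity signal between nickel-chelate acceptor and streptavidin donor beads (final 10 ug/mL) reports binding of 50 nM L3MBTL1 to 75 nM biotin-H3 K9me1 peptide; complex incubated with compounds 30 min at room temperature; cefsulodin titration as control.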
Pol iota inh – inhibitors of human DNA polymerase iota. Q9UNA4. Pol iota fluorescent replication assay, 10 min. Potency, µM (top dose mostly 115 µM), hits mostly inhibitors. 1% of 390,000 active. AID 588590
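Pol iota at 10 nM preincubated 15 min with compounds at room temperature; reaction started with fluorescent substrate, 50 nM final. Fluorescence read kinetically at 0 and 10 min; buffer-only wells as negative control.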
POLB inh – DNA polymerase beta (human) inhibition. P06746. Pol beta primer extension/strand displacement, fluorescence kinetic. Potency, µM (highest dose often 114 µM), usual class: inhibitors. 1.3% of 340,000 active. AID 485314
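Kinetic readout of DNA synthesis with strand displacement by Pol beta. Compound and 10 nM enzyme sit 15 min at room temperature; 50 nM substrate starts the reaction, read immediately and at 10 min.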
Hits are given with their value; 0 = inactive; ? = inconclusive; - = not tested or not shown; [ ] = another dose, or the depositor's remark. Calls follow the shape of the dose curve; as a rule, active = well fitted curve in the direction sought with a large enough effect; inconclusive = small, poorly fitted or top-dose-only effect, or another doubt; inactive = no such curve, though single readings can be large; an effect the other way counts as inactive or inconclusive.

SMILES | POLK inh | APEX1 inh | POLH inh | L3MBTL1 inh | Pol iota inh | POLB inh
Cc1nn(-c2ccccc2)c(Cl)c1/C=C1\SC(=S)N(CCCCCC(=O)O)C1=O | 0 | 0 | 25µM | 0 | 0 | 0
CCOc1ccccc1N(CC(=O)NCCSCc1ccco1)S(=O)(=O)c1ccccc1 | ? | 0 | ? | - | ? | 28µM
Cc1cc(C(=O)O)ccc1-c1ccc(/C=C2\SC(=O)N(CC(=O)Nc3ccc4c(c3)OCO4)C2=O)o1 | - | 6.7µM | - | - | - | 0
Cc1ccc(C(=O)NCC(=O)OCC(=O)c2c(N)n(C)c(=O)n(C)c2=O)s1 | 0 | ? | ? | 0 | ? | 35.5µM
O=C(Cn1cnc([N+](=O)[O-])n1)c1ccccc1 | 0 | 0 | 0 | 0 | 0 | ?
COc1ccc(N2CCN(CCC(=O)c3ccc4ccccc4c3)CC2)cc1 | 0 | 0 | 0 | - | 0 | ?
CCC(Cc1ccccc1)NC(=O)CCc1ccccc1 (configuration not stated) | 0 | 0 | 0 | - | 0 | 0
c1ccc(Nc2ccnc(Nc3ccccc3)n2)cc1 | 0 | 0 | 0 | 0 | 0 | 0
CCc1ccc(OCc2ccc(C(=O)O)o2)cc1 | 0 | 0 | 0 | - | 0 | 0
O=C1C2C3C=CC(C3)C2C(=O)N1c1ncn[nH]1 (configuration not stated) | 0 | ? | ? | 0 | ? | 39.8µM
O=C(O)c1ccccc1NS(=O)(=O)c1ccc2c3c(cccc13)C(=O)N2 | 0 | 0 | 0 | 0 | ? | 0
O=C(O)c1ccc(-c2nc3ccccc3s2)o1 | 0 | 0 | 0 | - | ? | 0
CCOC(=O)c1c(/N=C/c2ccc(OC)cc2O)sc2c1CCN(C)C2 | ? | 0 | ? | 25.1µM | ? | 0
Cc1ccc(NC(=O)CC2Nc3cccc4cccc(c34)NC2=O)cc1 (configuration not stated) | ? | - | 0 | - | 5µM | 0
O=C(N/N=C/c1cccnc1)c1cc(-c2ccccc2OCc2ccccc2)n[nH]1 | 0 | 0 | 0 | 0 | 0 | 79µM
C/C=C\C1=C(CO)[C@H](O)[C@H]2O[C@H]2[C@H]1O | - | 0[12.4 µM] | - | - | - | -
Cc1c(C(=O)OC2CCC(C)CC2)[nH]c2c1C(=O)CC(c1ccc(F)cc1)C2 (configuration not stated) | 0 | - | 0 | - | 0 | 0
CCOc1cc(OCC)cc(C(=O)NCc2ccco2)c1 | 0 | 0 | 0 | 0 | ? | 0
CCC(C)Oc1ccc(/C=C/c2[nH]c(=O)[nH]c(=O)c2[N+](=O)[O-])cc1OC (configuration not stated) | 0 | 0 | 0 | - | ? | 0
Oc1c(Br)cc(Br)cc1/C=N/c1nc2c(s1)CCCC2 | 79.4µM | - | ? | - | ? | -
COc1ccccc1CNC(=O)Cn1nc(C)n2cccc2c1=O | 0 | - | 0 | - | 0 | 0
CC(C)(C)c1ccccc1OCCCCCNCCO | 0 | 0 | 0 | 0 | 71µM | 0
Cc1ccc(NC(=S)NNc2ccc(C(=O)O)cc2[N+](=O)[O-])cc1C | 0 | - | 0 | - | ? | -
O=c1[nH]c2cc3c(cc2cc1CN(Cc1cccnc1)Cc1nnnn1Cc1ccco1)OCCO3 | 89µM | ? | ? | - | 16µM | 40µM
Cc1cccc(Cn2nnc3c(=O)[nH]c(C4CCCN(C(=O)c5ccc(C(C)(C)C)cc5)C4)nc32)c1 (configuration not stated) | 0 | - | ? | - | 0 | 0
CC1CCCC(C)N1C(=O)COC(=O)c1ccc([N+](=O)[O-])o1 (configuration not stated) | 0 | 0 | 50.1µM | 0 | 50.1µM | -
CC(C)C(=O)Nc1ccc(C(=O)NNC(=O)C(c2ccccc2)c2ccccc2)cc1 | 0 | 0 | 0 | 0 | 79µM | ?
CCOC(=O)C1=C(C)N=c2s/c(=C/c3ccccc3)c(=O)n2C1c1ccc(OC)c(OC)c1 (configuration not stated) | 0 | 0 | 0 | 0 | 0 | 0
CCOC(=O)c1cc(-c2ccc(C)cc2)n(CC(=O)Nc2ccccc2F)c1C | 0 | - | 0 | - | 0 | 0

From PubChem BioAssay
